Drawing on PubChem BioAssay (NCI), this text covers growth for 17 compounds.

Holding throughout (assay): NCI-60 one-dose screen, 48 h (100 = growth as untreated, 0 = no growth, -100 = all killed)
One experiment concerns T-47D breast. The settings on record: 10 µM unless noted.
A further experiment relates to BT-549 breast. The settings on record: 10 µM unless noted.
The test system of the next experiment is MDA-MB-435 melanoma. The following applies: 10 µM unless noted.
The test system of the next experiment is SW-620 colon. The following applies: 10 µM unless noted.
The next experiment has as its system MCF7 breast.
For another experiment, the system named is HCT-116 colon. The settings on record: 10 µM unless noted.
Another experiment has as its system HCC-2998 colon. The settings on record: 10 µM unless noted.
A further experiment concerns KM12 colon. The settings on record: 10 µM unless noted.

Where “and” joins values, the source holds several entries; their conditions need not be identical. Equal entries are not always repeated. The panel holds about 83,000 compounds, 20% with a hit somewhere; the sample as a whole holds those more often.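 Single-concentration screen, 48 h exposure, 96-well plates. Endpoint: percent growth. Below 10 = active.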 Values without a mark were called inactive. Calls of active or inactive are those of the source.

Turning to `CC(=O)O[C@H]1CC[C@]2(C)[C@H]3CC=C4[C@@H]5CC(C)(C)CC[C@]5(C(=O)OCC(COC(=O)C(Cl)Cl)(COC(=O)C(Cl)Cl)NC(=O)C(Cl)Cl)CC[C@@]4(C)[C@]3(C)CC[C@H]2C1(C)C`, the growth was 32.7% in the experiment with T-47D breast; 75.2% in the experiment with BT-549 breast; 78.6% in the experiment on MDA-MB-435 melanoma; 79.4% in the experiment with SW-620 colon; 41.9% with MCF7 breast (10 µM unless noted); 26.7% in the experiment with HCT-116 colon. Further, the growth in the experiment on HCC-2998 colon is 86.9%.
As for `C=C1C[C@@]2(C)C(CC[C@]3(C)C2CC=C2C4CC(C)(C)C[C@@H](OC(=O)/C(C)=C\C)[C@]4(C(=O)O)CC[C@]23C)C(C)(C)C1=O` (stereo partly specified), the growth is -11.3% (active) in the experiment with T-47D breast; -19.7% (active) in the experiment with BT-549 breast; -12.4% (active) with MDA-MB-435 melanoma; -29.1% (active) in the experiment on SW-620 colon; 8.17% (active) in the experiment on MCF7 breast (10 µM unless noted); -78.5% (active) in the experiment with HCT-116 colon. In addition, the growth with HCC-2998 colon is -79.9% (active).
Turning to `O=C1Nc2ccc(Br)cc2/C1=N/c1nc(-c2ccccc2)cs1`, the growth in the experiment with T-47D breast was 58.9%; with BT-549 breast, 73.2%; in the experiment with MDA-MB-435 melanoma it was 97.8%; in the experiment on SW-620 colon, 88.6%; with MCF7 breast (10 µM unless noted), 67.4%; in the experiment on HCT-116 colon, 75.6%. In addition, the growth in the experiment with HCC-2998 colon is 109%.
For the compound `NC(=O)N/N=C\c1ccc([N+](=O)[O-])o1`, the growth with T-47D breast is 101%; in the experiment with BT-549 breast, 106%; in the experiment with MDA-MB-435 melanoma, 102%; in the experiment on SW-620 colon it was 96.9%; with MCF7 breast (10 µM unless noted), 94.6%; in the experiment with HCT-116 colon, 109%. Moreover, in the experiment on HCC-2998 colon, the growth was 104%.
For `Cc1cc(O)c2cc3c(O)c(O)ccc3cc2c1`, the growth is 104% in the experiment with T-47D breast; 109% in the experiment on BT-549 breast; 123% with MDA-MB-435 melanoma; 114% in the experiment with SW-620 colon; 139% in the experiment on MCF7 breast (10 µM); 4.83% (active) and -31.7% (active) in the experiment with MCF7 breast (100 µM). Besides, the growth was 102% with HCT-116 colon, 114% with HCC-2998 colon and 108% in the experiment on KM12 colon.
For the compound `CNC(=O)c1c(NC(=O)c2ccc(C(C)C)cc2)sc2c1CCC(=O)C2`, the growth in the experiment with T-47D breast was -36.6% (active); in the experiment with BT-549 breast it was -11.2% (active); with MDA-MB-435 melanoma, 9.66% (active); in the experiment on SW-620 colon, -35.5% (active); with MCF7 breast (10 µM unless noted) it was 0.569% (active); in the experiment on HCT-116 colon it was -31.2% (active). The growth with HCC-2998 colon was -55.3% (active).
As for `NS(=O)(=O)c1ccc(CCn2c(SCC(=O)N/N=C/c3ccccc3O)nc3ccccc3c2=O)cc1`, the growth was 49.2% with T-47D breast; 53.9% in the experiment on BT-549 breast; 3.97% (active) with MDA-MB-435 melanoma; 26.1% in the experiment on SW-620 colon; 21.7% with MCF7 breast (10 µM unless noted); 16.9% with HCT-116 colon. Also, in the experiment with HCC-2998 colon, the growth is 86.8%.
For the compound `CCCCCCCCCCCCCCCCCC(=O)OCCCCCCCCCCCCC`, the growth in the experiment with T-47D breast was 98.4%; with BT-549 breast, 133%; in the experiment on MDA-MB-435 melanoma, 109%; in the experiment with SW-620 colon it was 117%; with MCF7 breast (10 µM unless noted), 114%; with HCT-116 colon it was 111%. Besides, in the experiment with HCC-2998 colon, the growth is 113%.
For the compound `CC(C)c1cccc(C#N)c1`, the growth with T-47D breast is 95.7%; in the experiment with BT-549 breast, 102%; in the experiment on MDA-MB-435 melanoma it was 101%; in the experiment with SW-620 colon it was 107%; with MCF7 breast (10 µM unless noted), 95.1%; with HCT-116 colon, 101%. Besides, the growth in the experiment with HCC-2998 colon was 102%.
Regarding `CN1C(=O)N(C)C2C1NN=c1s/c(=C\c3ccc(C(F)(F)F)cc3)c(=O)n12` (stereo unspecified), the growth was 24.6% in the experiment on T-47D breast; 50.4% in the experiment with BT-549 breast; -52.1% (active) in the experiment on MDA-MB-435 melanoma; 19.1% in the experiment with SW-620 colon; 12% in the experiment on MCF7 breast (10 µM unless noted); 26.9% in the experiment on HCT-116 colon. For the same compound, the growth in the experiment with HCC-2998 colon was 54.9%.
With `COc1ccc(-n2c(COc3ccc(F)cc3)n[nH]c2=S)cc1`, the growth in the experiment with T-47D breast was 101%; in the experiment on BT-549 breast, 181%; in the experiment with MDA-MB-435 melanoma it was 105%; in the experiment on SW-620 colon, 104%; with MCF7 breast (10 µM unless noted) it was 107%; with HCT-116 colon, 101%. For the same compound, the growth in the experiment on HCC-2998 colon is 113%.
As for `COc1ccc2nc3ccccc3c(NCc3ccc(C)cc3)c2c1`, the growth is 30.6% in the experiment with T-47D breast; 51.6% in the experiment with BT-549 breast; 42.2% in the experiment on MDA-MB-435 melanoma; 18.5% with SW-620 colon; 3.43% (active) in the experiment with MCF7 breast (10 µM unless noted); 8.58% (active) in the experiment with HCT-116 colon. In addition, the growth in the experiment with HCC-2998 colon was -57.9% (active).
With `O=C(Nc1cccc(C2=NCCN2)c1)c1ccc(N=Nc2ccc(C(=O)Nc3cccc(C4=NCCN4)c3)cc2)cc1`, the growth is 46.5% in the experiment with T-47D breast; 69.1% in the experiment on BT-549 breast; 47.9% with MDA-MB-435 melanoma; 70.7% in the experiment on SW-620 colon; 62.4% with MCF7 breast (10 µM unless noted); 53.1% in the experiment with HCT-116 colon. Moreover, the growth in the experiment on HCC-2998 colon is 79.4%.
For `COc1cc(NC(=O)CSc2nc3ccc(Cl)cc3c(=O)n2-c2ccccc2)cc(OC)c1OC`, the growth was 85.4% in the experiment on T-47D breast; 78.9% with BT-549 breast; 101% in the experiment with MDA-MB-435 melanoma; 101% with SW-620 colon; 99.1% with MCF7 breast (10 µM unless noted); 92.5% with HCT-116 colon. Moreover, the growth in the experiment on HCC-2998 colon was 106%.
As to `COc1ccc(CC2c3cc(OC)c(OC)cc3CC[N+]2(C)CCC(=O)OCCCCCOC(=O)CC[N+]2(C)CCc3cc(OC)c(OC)cc3C2Cc2ccc(OC)c(OC)c2)cc1OC` (stereo unspecified), the growth with T-47D breast is 94.5%; in the experiment on BT-549 breast, 103%; in the experiment on MDA-MB-435 melanoma, 96.7%; in the experiment on SW-620 colon, 100%; in the experiment with MCF7 breast (10 µM unless noted) it was 85.2%; in the experiment with HCT-116 colon, 88.5%. In addition, the growth with HCC-2998 colon is 105%.
For the compound `O=C(c1ccc(OCCN2CCCCC2)cc1)c1c(-c2ccc(O)cc2)sc2cc(O)ccc12`, the growth with T-47D breast is 65.5%; in the experiment on BT-549 breast it was 66.4%; in the experiment with MDA-MB-435 melanoma it was 90.5%; with SW-620 colon, 98.2%; in the experiment with MCF7 breast (10 µM unless noted), 31.9%; in the experiment with HCT-116 colon, 76.2%. The growth with HCC-2998 colon is 103%.
Consider `CCN1C(=O)N(CC)C2C1NN=c1s/c(=C\c3ccc(Br)cc3)c(=O)n12` (stereo unspecified), for which the growth in the experiment with T-47D breast is 54.3%; in the experiment on BT-549 breast it was 18.2%; in the experiment on MDA-MB-435 melanoma, -13.6% (active); in the experiment on SW-620 colon it was 23.1%; in the experiment on MCF7 breast (10 µM unless noted) it was 1.61% (active); in the experiment with HCT-116 colon it was 5.14% (active). Further, the growth in the experiment with HCC-2998 colon was 10.2%.
